About 83,000 compounds went through this panel and 20% of them were active in at least one assay; those are over-represented in the sample as a whole.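 A percent growth of 40 corresponds to 60% growth inhibition; 0 means no net growth; -100 means all cells died. Active threshold: below 10.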 Unmarked numbers belong to inactive results. Active and inactive are the calls of the source.
Legend:
Assay in all cases: NCI-60 one-dose screen, 48 h (100 = growth as untreated, 0 = no growth, -100 = all killed)
HCT-15 colon = conditions: 10 µM unless noted
HT29 colon = conditions: 10 µM unless noted
SNB-75 CNS = conditions: 10 µM unless noted
SNB-19 CNS = conditions: 10 µM unless noted
U251 CNS = conditions: 10 µM unless noted
SK-MEL-5 melanoma = conditions: 10 µM unless noted
UACC-62 melanoma = conditions: 10 µM unless noted
LOX IMVI melanoma = conditions: 10 µM
SK-MEL-28 melanoma = conditions: 10 µM unless noted
PC-3 prostate = conditions: 10 µM unless noted

Row | Structure (SMILES) | growth (HCT-15 colon) | growth (HT29 colon) | growth (SNB-75 CNS) | growth (SNB-19 CNS) | growth (U251 CNS) | growth (SK-MEL-5 melanoma) | growth (UACC-62 melanoma) | growth (LOX IMVI melanoma) | growth (SK-MEL-28 melanoma) | growth (PC-3 prostate)
1 | O=S(=O)(OCCOS(=O)(=O)c1ccccc1)c1ccccc1 | 91.9% | 92.2% | 93.6% | 104% | 92.6% | 93.6% | 95.4% | 91.7% | 112% | –
2 | Cc1ccc(N)c(S(=O)(=O)O)c1 | 103% | 96.1% | 75.6% | 99.5% | – | 98.1% | 98.9% | 104% | 126% | 107%
3 | CCOC(=O)/C(O)=C(\C=N\C(=S)Nc1ccc(Cl)c(Cl)c1)C(=O)OCC | 89.3% | 92.8% | 82% | 104% | – | 91.7% | 88.4% | 92.9% | 109% | 86.9%
4 | CCCCCCCCCCCCCCCCCC(=O)NCCNC(=O)CCCCCCCCCCCCCCCCC | 95.1% | 49.1% | 82.8% | 108% | 94.5% | 102% | 104% | 61.4% | 105% | –
5 | CCOC(=O)c1c[nH][nH]c1=O | 103% | 105% | 118% | 99.1% | 103% | 105% | 96.2% | 97.8% | 127% | –
6 | CN1CCN(C(=S)S)CC1 | 100% | 75.5% | 105% | 103% | 102% | 111% | 101% | 87.9% | 115% | –
7 | CCN(CC)CCOC(=O)Nc1c(C(C)C)cccc1C(C)C | 106% | 92.8% | 110% | 99.6% | 107% | 95.7% | 93.3% | – | 111% | –
8 | Nc1ccc2ccccc2c1-c1c(N)ccc2ccccc12 | 30.7% | 7.41% (active) | 42.7% | 44.1% | 21.5% | 25.5% | 24.9% | – | 56.4% | –
9 | BrCc1cccc(C[P+](c2ccccc2)(c2ccccc2)c2ccccc2)c1 | 92.5% | 50.7% | 47.6% | 52.3% | – | 22.6% | 54.7% | 40.2% | 67.6% | 23.2%
10 | O=C(Nc1c(Cl)cc(Cl)cc1Cl)ON=C1CCCCC1 | 102% | 104% | 94.4% | 108% | 104% | 101% | 98.7% | – | 106% | –
11 | Cc1cc(Cl)cc(Cc2cc(Cl)cc(C)c2O)c1O | 12.4% | 98.1% | 19.3% | 17.3% | – | 6.88% (active) | 16.1% | 5.44% (active) | 22.6% | -7.63% (active)
12 | Cc1cc(CC(=O)NCCO)n(CCO)c(=O)c1 | 109% | 98.3% | 95.3% | 103% | 97.9% | 104% | 105% | 98.8% | 118% | –
13 | CCOC(=O)C(C#N)=C1CCN(C)CC1 | 99.5% | 113% | 102% | 101% | 104% | 111% | 103% | 109% | 134% | –
14 | CCCC1OC(c2ccco2)OCC1CC (stereo unspecified) | 97.2% | 103% | 84.2% | 98.2% | 94.8% | – | 91.7% | 95.1% | 113% | –
15 | Cc1ccc(C(C)C)c(OCC(=O)O)c1 | 101% | 109% | 99.3% | 104% | 96.1% | 100% | 100% | 102% | 106% | –
16 | O=S(=O)(O)C(C(I)I)S(=O)(=O)O | 110% | 118% | 98.3% | 113% | 96.3% | – | 110% | 101% | 114% | –
17 | Cc1cc(Nc2ccc3c(c2)OCO3)c2cc3c(cc2n1)OCO3 | 19.9% | 15.8% | 25.6% | 0.716% (active) | 19.9% | 22.6% | 34% | 14.3% | 34.2% | –

Row | Structure (SMILES) | growth (HCT-15 colon) | growth (HT29 colon) | growth (SNB-75 CNS) | growth (SNB-19 CNS) | growth (U251 CNS) | growth (SK-MEL-5 melanoma) | growth (UACC-62 melanoma) | growth (LOX IMVI melanoma) | growth (SK-MEL-28 melanoma) | growth (PC-3 prostate)
18 | CCC(C)c1c(N)n(S(=O)(=O)c2ccc(C)cc2)oc1=O (stereo unspecified) | 100% | 93.5% | 88.9% | 106% | 104% | 100% | 101% | – | 119% | –
19 | O=C(NCc1ccco1)Nc1cccc2c(NC(=O)NCc3ccco3)cccc12 | 99.2% [100 µM] | 55.2% [100 µM] | 49.7% [100 µM] | 52.6% [100 µM] | 64.8% [100 µM] | 90% [100 µM] | 96.6% [100 µM] | – | 91.3% [100 µM] | –
20 | CCOC(C=O)OCC | 102% | 99.7% | 98.5% | 106% | – | 106% | 104% | 94.1% | 116% | –
21 | CC(=O)Nc1ccc(O)c(C)c1 | 118% | 98.4% | 95.4% | 104% | – | 100% | 104% | 95.4% | 103% | –
22 | CC(c1ccccc1)N1C(=O)CSC1=S (stereo unspecified) | 9.14% (active) | 1.08% (active) | 19.9% | 104% | – | 34.8% | 34.5% | 16.1% | 46.9% | 45.2%
23 | Cc1c(-c2ccc(C3CCCCC3)cc2)nc2ccc(F)cc2c1C(=O)O | 25.1% | 31.6% | 62.7% | 61.7% | – | 32.9% | 43.3% | – | 60.8% | 44.9%
24 | CCOC(=O)c1c(C)[nH]c(C)c1C=O | 107% | 107% | 94.2% | 97.1% | – | 101% | 91.2% | 97.9% | 109% | 82.7%
25 | O=S(=O)(c1ccc(NC(=S)NCc2cccnc2)cc1)N1CCCCC1 | 57.2% | 55.2% | 78.4% | 60.6% | – | 74.2% | 93.7% | 56.5% | 92.6% | 25.3%
26 | C=COC(=O)C(C)(C)C | 102% | 104% | 90.4% | 95.3% | – | 99.9% | 99.9% | 96.4% | 108% | 95.3%
27 | OC(CCN1CCCCC1)(c1ccccc1)c1ccccc1 | 104% | 96.1% | 85.8% | 110% | – | 97.4% | 106% | 97.2% | 112% | 96%
28 | FC(F)(F)c1cc(NC2=NCCN=C(Nc3cc(C(F)(F)F)cc(C(F)(F)F)c3)SS2)cc(C(F)(F)F)c1 | 37.8% | 49% | 71.5% | 56.5% | – | 50.2% | 35.6% | 50.5% | 74.7% | 17.1%
29 | CCCOCc1cn[nH]n1 | 106% | 105% | 98.1% | 115% | – | 106% | 98.2% | 98.6% | 109% | 102%
30 | Cc1ccc(C)c(CN(C)C)c1O | 121% | 115% | 84.2% | 122% | – | 107% | 117% | 98.9% | 102% | 102%
31 | NC(=O)c1cc2c3ccccc3ccn2c1-c1ccccc1 | 4.13% (active) | 7.35% (active) | 59.9% | – | 16.1% | -34.2% (active) | 31.7% | 20% | 105% | 37.3%
32 | CC1(C)OC2C(CO)OC(n3ccc(=O)[nH]c3=O)C2O1 (stereo unspecified) | 102% | 94.3% | 106% | 100% | – | 97.9% | 93.9% | 101% | 108% | 90.2%
33 | Nc1nc2nnc(-c3ccccc3)c(-c3ccccc3)n2n1 | 94.7% | 97.4% | 91.4% | 80% | – | 86.5% | 87.8% | 87.6% | 86.3% | –

— PubChem BioAssay (NCI)
